# Assay results as given in PubChem BioAssay (EPA / NIEHS).
# The source made the active and inactive calls. The calls were made as follows: active = hit-call score of the fitted dose curve at least 0.9, where 1 is the maximum; inactive = score below 0.9.
# Read-out: Nuclear factor NF-kappa-B p105 subunit (Homo sapiens) (UniProt P19838)
# Assay: LTEA_HepaRG_NFKB1: Life Technologies and Expression Analysis (LTEA) Assay for Nuclear Factor Kappa B Subunit 1 (NFKB1) using HepaRG (AID 2283521);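 as to outcome: differentiated human HepaRG liver cells in serum-free induction medium; TaqMan qRT-PCR transcript normalised to ACTB GAPDH and POLR2A housekeeping genes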
# Conditions: mRNA level, 48 h; actives raise or lower the signal
# In short: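 Human HepaRG cells receive eight half-log concentrations, highest 100 uM, for 48 h. NFKB1 expression is then quantified by qRT-PCR and analysed for up- or down-regulation relative to 0.5% DMSO vehicle.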
# Sequence of Nuclear factor NF-kappa-B p105 subunit (Homo sapiens) (P19838 whole entry, looked up): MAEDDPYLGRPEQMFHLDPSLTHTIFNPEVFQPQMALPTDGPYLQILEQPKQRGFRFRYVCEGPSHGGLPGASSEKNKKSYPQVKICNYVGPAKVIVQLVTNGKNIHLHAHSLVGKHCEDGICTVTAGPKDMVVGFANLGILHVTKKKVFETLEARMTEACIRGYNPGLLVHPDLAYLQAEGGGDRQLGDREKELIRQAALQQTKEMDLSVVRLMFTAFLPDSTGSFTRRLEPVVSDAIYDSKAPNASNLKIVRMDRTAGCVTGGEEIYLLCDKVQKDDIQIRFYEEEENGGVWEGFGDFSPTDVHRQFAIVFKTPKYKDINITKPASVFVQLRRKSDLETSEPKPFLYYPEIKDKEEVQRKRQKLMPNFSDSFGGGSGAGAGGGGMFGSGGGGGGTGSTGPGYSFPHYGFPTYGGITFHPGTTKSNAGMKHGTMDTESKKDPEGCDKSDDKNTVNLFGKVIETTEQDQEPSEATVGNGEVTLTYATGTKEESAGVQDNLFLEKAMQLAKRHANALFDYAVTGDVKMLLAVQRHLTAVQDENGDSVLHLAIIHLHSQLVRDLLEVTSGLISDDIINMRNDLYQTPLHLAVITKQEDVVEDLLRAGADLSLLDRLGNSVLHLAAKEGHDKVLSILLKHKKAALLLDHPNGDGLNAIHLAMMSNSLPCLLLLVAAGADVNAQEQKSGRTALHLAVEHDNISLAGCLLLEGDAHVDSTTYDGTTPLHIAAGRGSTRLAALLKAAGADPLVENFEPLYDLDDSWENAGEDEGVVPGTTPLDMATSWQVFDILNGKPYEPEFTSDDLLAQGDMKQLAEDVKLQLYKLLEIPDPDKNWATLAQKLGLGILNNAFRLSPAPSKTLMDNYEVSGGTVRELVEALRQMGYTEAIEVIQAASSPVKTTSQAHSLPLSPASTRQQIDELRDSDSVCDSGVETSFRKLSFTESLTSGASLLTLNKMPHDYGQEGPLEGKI
Structure (SMILES),outcome,AC50
CCOC(=O)C(Cl)Cc1cc(-n2nc(C)n(C(F)F)c2=O)c(F)cc1Cl (stereo not drawn),inactive,
CCc1nn(C)c(C(=O)NCc2ccc(C(C)(C)C)cc2)c1Cl,inactive,
N#CC(CCc1ccc(Cl)cc1)(Cn1cncn1)c1ccccc1 (stereo not drawn),inactive,
CNC(=O)ON=CC(C)(C)SC,inactive,
CCNc1nc(Cl)nc(NC(C)C)n1,inactive,
CCON=C(CC)C1=C(O)CC(c2c(C)cc(C)cc2C)CC1=O (stereo not drawn),inactive,
CCCC1COC(Cn2cncn2)(c2ccc(Cl)cc2Cl)O1 (stereo not drawn),inactive,
CCCCOC(=O)c1ccccc1C(=O)OCCCC,inactive,
COC(=O)c1ccccc1C(=O)OC,inactive,
C=CCC1=C(C)C(OC(=O)C2C(C=C(C)C)C2(C)C)CC1=O (stereo not drawn),inactive,
COP(N)(=O)SC (stereo not drawn),inactive,
O=C(O)COc1nc(Cl)c(Cl)cc1Cl,inactive,
COc1ccc(C(c2ccc(OC)cc2)C(Cl)(Cl)Cl)cc1,inactive,
CCOc1cc(Oc2ccc(C(F)(F)F)cc2Cl)ccc1[N+](=O)[O-],inactive,
CCOC(=O)CC(SP(=S)(OC)OC)C(=O)OCC (stereo not drawn),inactive,
CNC(=S)S,inactive,
CCCN(CCC)c1c([N+](=O)[O-])cc(S(N)(=O)=O)cc1[N+](=O)[O-],inactive,
CC(C)C1(C)N=C(c2nc3ccccc3cc2C(=O)O)NC1=O (stereo not drawn),inactive,
CC(Oc1ccc(Cl)cc1Cl)C(=O)O (stereo not drawn),inactive,
O=C(Nc1ccccc1)Nc1ccnc(Cl)c1,,39.2 µM (active)
Cc1ccc(-c2c(Cl)nc(C#N)n2S(=O)(=O)N(C)C)cc1,,50 µM (active)
C#CCOS(=O)OC1CCCCC1Oc1ccc(C(C)(C)C)cc1 (stereo not drawn),inactive,
CCCCC(CC)COC(=O)c1ccccc1C(=O)OCC(CC)CCCC (stereo not drawn),inactive,
